A selection: hits, their analogues and other compounds. The true share with any hit is near 6.5%.
HCMV antiviral – blocks human cytomegalovirus replication. HFF cells, HCMV-luciferase reporter, 72 h; stronger effect = lower value. 4.5% of 410,000 active. activity change, negative = inhibition, % at 57.5 µM; in the data active = activity change below about -60%; inconclusive = no clear call, values can overlap the other calls; inactive = above about -39%
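Inhibition of viral replication was scored as loss of reporter luminescence in HFFs infected with HCMV-luciferase (MOI 1 PFU/cell) for 72 h; compounds tested at 2 doses, normalized to buffer and Salinomycin controls.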
Lassa entry inh – Lassa virus entry inhibition | Potency, µM (highest dose often 37.9 µM), for inactives: at the highest dose activity change, negative = inhibition, hits mostly inhibitors | Lassa virus pseudotype entry inhibition, cell reporter | 1.2% of 300,000 active; calls by dose curve; tested in HEK293 cells; also: potency is read from the fitted curve at half-maximal effect; nearly all actives have a fitted effect of over 50% in size
Marburg entry inh – Marburg virus entry inhibition; AID 540276; Marburg virus pseudotyped entry inhibition, cell reporter; 1.8% of 300,000 active; Potency, µM (top dose mostly 37.8 µM), inactives show at the highest dose activity change, negative = inhibition, actives largely listed as inhibitors; calls by dose curve; tested in HEK293 cells; also: potency is read from the fitted curve at half-maximal effect
VACV mCherry inh – vaccinia inhibition (mCherry reporter) | Vaccinia virus mCherry reporter infection, fluorescence | Potency, µM (highest dose often 36.5 µM), inactives show top-dose activity change, negative = inhibition, usual class: inhibitors | 0.63% of 310,000 active | AID 720579; calls by dose curve; tested in A549 cells; also: potency is read from the fitted curve at half-maximal effect; nearly all actives have a fitted effect of over 35% in size
Vaccinia Venus – vaccinia inhibition (Venus reporter); Vaccinia virus Venus reporter expression, fluorescence; Potency, µM (top dose mostly 36.5 µM), inactives show top-dose activity change, negative = inhibition, actives largely listed as inhibitors; 0.46% of 330,000 active; AID 720580; calls by dose curve; tested in A549 cells; also: potency is read from the fitted curve at half-maximal effect; nearly all actives have a fitted effect of over 30% in size
FMDV inh – blocks foot and mouth disease virus. FMDV antiviral cell-based qHTS. Potency, µM (highest dose often 57.9 µM), for inactives: at the highest dose activity change, negative = inhibition, actives largely listed as inhibitors. 1.2% of 410,000 active. AID 1159524; calls by dose curve; tested in HEK293T cells; also: read-out not given here; potency is read from the fitted curve at half-maximal effect; nearly all actives have a fitted effect of over 45% in size
* = called active by the depositor; i = inactive; u = inconclusive; x = no result given; ! = repeats disagree; [ ] = remark or other dose. % is scaled to controls: 0 for no effect and ±100 for the full control effect.

SMILES	HCMV antiviral	Lassa entry inh	Marburg entry inh	VACV mCherry inh	Vaccinia Venus	FMDV inh
COc1ccc(CCNC(=O)c2ccc3c(c2)N(Cc2ccc(F)cc2)C(=O)CS3)cc1OC	-66*	u	x	-12%	-12%	u
COc1ccc(OC)c(CCNC(=O)c2nn(C)c3c2CSc2ccccc2-3)c1	-9	-18%[46.1 µM]	8%[46.1 µM]	-9%	-12%	-14%
Cc1cccc(C)c1OCc1cc(C(=O)N2CCN(c3ccccc3)CC2C)no1 (centres undefined)	-24	u	13µM*	i	-13%	-11%
CCCCn1c(=O)[nH]c(=O)c2c1nc(Cn1ncc(Cl)c(Cl)c1=O)n2CCC	-100*	u	u	u	u	u
Clc1nc(-c2ccccn2)nc2scc(-c3ccccc3)c12	-66*	u	u	-8%	-15%	u
c1ccc(C(c2nnnn2C2CCCC2)N2CCN(c3ccccc3)CC2)cc1 (centres undefined)	-25	18µM*	u	-13%	-12%	-4%
COc1ccc(OC)c2sc(N(CCCN(C)C)C(=O)CCS(=O)(=O)c3ccccc3)nc12	16	-25%	u	u	u	35µM*
Cc1nc(CC(=O)N2CCC(n3c(C4CCC4)nc4cccnc43)CC2)cs1	x	x	x	0%	-9%	-18%
Cc1ccc(C2C=C(c3ccccc3OC(F)F)Nc3ncnn32)cc1 (centres undefined)	-20	-5%	-15%	i	-4%	-18%
CN1c2ccccc2C(C)(C)C12CC(c1ccc(S(=O)(=O)N3CCCCC3)cc1)=NO2 (centres undefined)	-70*	0.18µM*	0.16µM*	-3%	11%	4%
O=C1NC(=Nc2cccc(O)c2)S/C1=C\c1cccnc1	u	u	u	-10%	-16%	20%
CC(C)(C)C1=CC(O)(c2ccccc2)C=C(C(C)(C)C)C1=O	-60*	x	x	x	x	u
O=C(NCCc1cccs1)c1ccc(Cl)c(Cl)c1	-12	23%	u	u	u	0%
CCC1CCCCN1CCCNC(=O)c1cn(CC)c2ccc(S(=O)(=O)N(C)C3CCCCC3)cc2c1=O (centres undefined)	-69*!	28%[46.1 µM]	-17%[46.1 µM]	-16%	-9%	9%
O=C(CCl)N=c1sccn1Cc1cccc2ccccc12	-100*	x	x	x	x	u
Cc1ccn2c(Nc3ccc(C(C)C)cc3)c(-c3cccs3)nc2c1	-1	27%[46.1 µM]	u	-23%	-21%	8%
CCOc1ccc(OCc2ccc(C(=O)N/N=C(\C)c3ccccn3)cc2)cc1	-85*	11µM*	7.9µM*	1.8µM*	u	-18%
CN(c1nnc(NC(=O)Nc2ccc(Br)cc2)s1)C1CCCCC1	15	-5%[46.1 µM]	-11%[46.1 µM]	-12%	-11%	8%
CC(NC(=O)c1cccnc1)c1nnc2n1CCN(Cc1ccc(F)cc1F)CC2 (centres undefined)	x	x	x	-7%	-2%	-6%
CC(C)(C)C1CCc2c(sc(NC(=O)Cn3nnc(-c4ccccc4F)n3)c2C#N)C1 (centres undefined)	1	-2%[46.1 µM]	-2%[46.1 µM]	-15%	0%	-24%
CCCCC(CC)CN=C(N)NC(N)=NCCCCCCN=C(N)NC(N)=NCC(CC)CCCC (centres undefined)	x	x	x	u	10µM*	u
Cc1nc(N2CCCCC2)sc1C(=O)c1ccc(SCCO)c([N+](=O)[O-])c1	u	u	u	u	-23%	32µM*
O=C(Nc1ccc2nc(SCC(=O)N3CCOCC3)sc2c1)c1ccc(F)cc1	-31	19%[46.1 µM]	u	-11%	-19%	-16%
Fc1ccccc1N1CCN(c2ncnc3c2nc2n3CCCCC2)CC1	7	-8%[46.1 µM]	x	-13%	-12%	u
COc1ccc(S(=O)(=O)NCc2ccncc2)cc1OC	-65*	-9%	-19%	x	x	19%
Cc1cc(C)c(-c2n[nH]c3c2C(c2ccccc2F)N(Cc2ccco2)C3=O)c(O)c1 (centres undefined)	-73*	u	u	-13%[7.34 µM]	-10%[7.34 µM]	-8%
CCn1cc(C(=O)NCCc2ccc(OC)c(OC)c2)c(=O)c2cc(S(=O)(=O)N3CCc4ccccc4C3)ccc21	-26	-3%[46.1 µM]	-3%[46.1 µM]	-13%	u	-1%
CC(=O)OC1CCC23C(=O)OC45CCC(C6=CC(=O)OC6)C4(C)CCC2C5CCC3(O)C1 (centres undefined)	x	x	x	1.8µM*	1.3µM*	0%
CCCCc1ccc(CC(=O)NO)cc1	x	x	x	28%	-11%	x
CCOc1ccc(S(=O)(=O)NCc2ccncc2)cc1	-96*	u	u	x	x	-14%

Assay outcomes deposited in PubChem by National Center for Advancing Translational Sciences (NCATS).
